# Measurements published in PubChem BioAssay AID1671188 (National Center for Advancing Translational Sciences (NCATS), 2021).
# About 250 (0.25%) of roughly 100,000 compounds were called active. Entries that show only a call come without a potency. Roughly 7% stayed inconclusive and do not appear here. Calls follow the shape of the dose curve; as a rule, active = well fitted inhibition curve with a large enough effect; inconclusive = small, poorly fitted or top-dose-only effect; inactive = flat fitted curve, though single readings scatter. Only a selection was taken, and actives are over-represented in it overall.
# Biological target: Alanine aminotransferase 2 (Homo sapiens) (UniProt Q8TD30)
# Sequence (Q8TD30 whole entry, looked up): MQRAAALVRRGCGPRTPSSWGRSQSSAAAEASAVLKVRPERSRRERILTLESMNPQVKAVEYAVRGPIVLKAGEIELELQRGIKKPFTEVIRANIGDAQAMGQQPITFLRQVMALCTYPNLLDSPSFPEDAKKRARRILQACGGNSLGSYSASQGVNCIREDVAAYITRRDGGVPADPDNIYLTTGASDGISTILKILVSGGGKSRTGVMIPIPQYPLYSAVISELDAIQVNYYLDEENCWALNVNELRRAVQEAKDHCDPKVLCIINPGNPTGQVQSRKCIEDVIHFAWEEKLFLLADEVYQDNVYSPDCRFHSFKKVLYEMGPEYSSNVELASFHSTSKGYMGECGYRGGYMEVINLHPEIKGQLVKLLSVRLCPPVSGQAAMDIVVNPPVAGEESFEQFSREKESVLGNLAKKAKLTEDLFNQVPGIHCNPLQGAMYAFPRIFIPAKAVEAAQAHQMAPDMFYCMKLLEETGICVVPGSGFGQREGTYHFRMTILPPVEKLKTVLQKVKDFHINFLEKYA
# Assay: Primary qHTS assay for inhibitors of Glutamate pyruvate transaminase 2 (GPT2); also: nearly all actives have a fitted effect of over 60% in size
# Settings: Recombinant GPT2, coupled pyruvate oxidase/HRP Amplex Red fluorescence; series mostly up to 57.7 µM
# Description: Assay Provider: Zhenghe John Wang Ph.D.
# Case Western Reserve University, Cleveland OH
# Glutamate pyruvate transaminase 2 (GPT2) catalyzes the reversible transamination of glutamate and pyruvate to provide a-ketoglutarate and alanine. We have optimized an assay for GPT2 enzymatic activity that couples pyruvate formation to detection of fluorescence using an established pyruvate oxidase/horseradish peroxidase / Amplex Red system.
# Screening conditions were 250uM a-KG, 2mM L-alanine, and 10ng/uL GPT2 in […] of solution; 10uL of Amplex reaction mix (outlined below) were added so that final concentrations of Amplex reagents in 50uL were 0.2mM ThPP, 0.2U/mL PO and HRP, and 50uM Amplex.
# NOTE: The volume of GPT2 in the system depends on the activity of it. The activity is different every batch. You need to test the activity before the assay. For full plate assay with automation, plate 20uL of GPT2 buffer to pin into, then add 10uL of GPT2 dilution followed immediately by 10uL of substrate dilution. 2 Columns of the plate were devoted to GPT2 buffer ([…] PH7.5, 0.0001% Tween) + 50uM AOA (known GPT2 inhibitor) to serve as a positive control. Complete the assay as normal. Amplex-red buffer: […] PH7.5, 1 mM EDTA, 1 mM MgCl2.
# 1. Combine a-KG and L-alanine at desired concentrations and incubate for at least 10 minutes at 37C. Stocks of L-alanine and a-KG are diluted in distilled water. However, the stocks were diluted in GPT2 buffer for the assay.
# 2. Prepare GPT2 dilution at the desired concentration in GPT2 buffer.
# 3. Plate 40uL of GPT2 dilution with 40uL of substrate dilution and let incubate for 30 minutes at room temperature.
# 4. Add 20uL of Amplex reaction mix prepared as follows: 1.5uL 200U/mL Horseradish Peroxidase, 200mM Thiamine Pyrophosphate, 200U/mL Pyruvate Oxidase; 7.5uL 10mM Amplex Red; 288uL Amplex Buffer.
# 5. Incubate for 30 minutes at room temperature in the dark, then image using AM_Amplex_Fluorescence on plate reader nearest the window.
# Potency is read from the fitted curve at half-maximal effect.
row,Structure (SMILES),Potency
1,CC(=O)/C(C)=N/O,20 µM (active)
2,CC(NC(=O)c1ccc(C(C)(C)C)cc1)C(=O)N1CCN(c2ccccn2)CC1 (stereo not drawn),inactive
3,COc1cccc(NC(=O)O[C@@H]2CO[C@H]3[C@@H]2OC[C@@H]3Nc2nccc(-c3cccs3)n2)c1,inactive
4,O=C(c1ccc2c(c1)CCCO2)N1CCCn2nc(C(O)C3CCC3)cc2C1 (stereo not drawn),inactive
5,Cc1cc2nc3n(c(=O)c2n1CC(=O)Nc1ccc2c(c1)OCO2)CCCCC3,inactive
6,COc1ccc(CC(=O)N2CCN(C(=O)c3nc4cccnc4n(Cc4ccc(OC)cc4)c3=O)CC2)cc1,inactive
7,CN(CC1CCOCC1)C(=O)c1ccccc1,inactive
8,CC(C)NC(=O)N1Cc2[nH]cnc2C[C@H]1c1nc(-c2ccc3c(c2)OCO3)no1,inactive
9,CCc1cccc2c(C(CC(=O)NCC(C)C)c3ccccc3OC)c[nH]c12 (stereo not drawn),inactive
10,COc1ccc(C(=O)N2C[C@@H](F)[C@@H](OCc3nc4ccc(C(F)(F)F)cc4[nH]3)C2)cc1,inactive
11,CN1CCOC[C@H]2CCN(C(=O)c3ccsc3)C[C@H]21,inactive
12,C=CCN(C)C(=O)C[C@@H]1c2nc(NC(=O)c3ccc(C(C)(C)C)cc3)sc2C[C@@H]2[C@](C)(CO)[C@H](O)CC[C@]21C,inactive
13,COc1cccc(-c2ccc(C(=O)N3CCC(NC(=O)Cc4ccc(F)cc4)CC3)cc2)c1,inactive
14,COc1cccc(-c2ccc(C(=O)N3CCC(NC(=O)c4ccccc4OC)CC3)cc2)c1,inactive
15,CC(C)c1noc(-c2cn(C3CCN(C(=O)c4cccc(C#N)c4)C3)nn2)n1 (stereo not drawn),inactive
16,COc1ccc(C(=O)N2CCN(C(C(=O)O)c3cccc(O)c3)CC2)cc1 (stereo not drawn),inactive
17,CN1CCN(C(=O)c2ccc(-c3nnc4ccc(NC(=O)C5CCC5)cn34)cc2)CC1,inactive
18,O=C(C1CC=CCC1)N1CC(c2noc(C3CCCN3CC3CC3)n2)C1 (stereo not drawn),inactive
19,COc1cc2c(cc1CN1C[C@H]3CC[C@@H]1CN(C(=O)c1cnccn1)C3)CCC2,inactive
20,Cc1ccc(Nc2ccnc(N3CCC(C(=O)Nc4ccccc4F)CC3)n2)cc1,inactive
21,CC(C)c1ccc(CNC(=O)CN2CCCc3nc(C4CC4)ncc3C2=O)cc1,inactive

row,Structure (SMILES),Potency
1,Cc1cc(S(=O)(=O)NCC2CCOCC2)ccc1F,inactive
2,COc1ccc(-c2cc(-c3cccc4[nH]ncc34)cn3cncc23)cn1,inactive
3,CC(C)Cc1cc(CNc2nc(C(C)(C)C)nc3c2cnn3C)no1,inactive
4,CN(C)C(=O)c1ccc2oc(-c3ccnc(Cl)c3)nc2c1,inactive
5,COc1ccc(-c2nnc(C[C@@H]3C[C@@H](C(C)C)[C@H](CN4CCC(C(N)=O)CC4)C=C3C)o2)cc1,inactive
6,O=C(c1cccc(Cl)c1)N1CCC(C(=O)N2CCC(N3CCOCC3=O)CC2)CC1,inactive
7,CCC(C)(C)C(=O)N1CC(c2nnc(-c3ccncc3)o2)C2(CCOCC2)C1 (stereo not drawn),inactive
8,O=C1NCCCCCCN(C(=O)c2cccs2)[C@H]2C[C@H](c3nc(Cc4ccccc4)no3)C[C@@H]12,inactive
9,CCC(=O)Nc1cc(C(=O)NCc2ccc(N3CCOCC3)cc2)c2ccc(C)nc2c1,inactive
10,CN1c2cc(C(=O)NCc3ccccc3Br)ccc2C(=O)N2CCCCC21 (stereo not drawn),inactive
11,Cc1ccc(C)c(CN2C(=O)NC3(CCCN(C(=O)c4ccc(C)c(F)c4)C3)C2=O)c1 (stereo not drawn),inactive
12,COCCN1C(=O)CCC2(CNC(=O)c3ccncc3)CCC=C12 (stereo not drawn),inactive
13,COCCN1CC(CO)C2(CCN(Cc3cnn(C(C)C)c3)CC2)C1 (stereo not drawn),inactive
14,COc1ccc(-n2nc(C)c([C@H]3C=C[C@@H](OC(=O)Nc4cccc(F)c4)C3)c2C)cc1,inactive
15,COC(=O)[C@@H]1Cc2ncn(Cc3ccc(Cl)cc3)c2CN1Cc1ccc(N(C)C)cc1,inactive
16,CC[C@H]1CN(S(=O)(=O)c2ccc(OC)cc2)CC[C@H]1CC(=O)Nc1ccccc1,inactive
17,COCC(=O)N1CCC(N2C[C@H](OC)[C@@H]2c2ccncc2)CC1,inactive
18,CC(=O)N[C@H]1CN(c2cncc(C(=O)N3CCCC3)n2)C[C@@H]1C1CC1,inactive
19,CCOC(=O)c1ccc(NC(=O)Cn2c(N3CCOCC3)nc(CC)cc2=O)cc1,inactive
20,Cc1cc(N)n(CC(=O)N[C@@H]2COCC[C@H]2Oc2ccc(C(N)=O)cc2)n1,inactive
21,COc1cc2c(cc1OC)C(CNC(=O)c1cccc(Cl)c1)N(C(=O)Nc1ccccc1)CC2 (stereo not drawn),inactive

row,Structure (SMILES),Potency
1,CCC1=C(C(=O)OC)C(c2ccccc2)N2C(CC(=O)N3CCCC3)=CSC2=N1 (stereo not drawn),inactive
2,COc1ccccc1OC(C)(C)C(=O)N1CC(C)(C)[C@@](C)(O)C1,inactive
3,O=C(c1cncc(Br)c1)N1CCC(Cc2nc(C3CCOCC3)no2)CC1,inactive
4,O=C(NC1CCN(C(=O)c2ccc(-c3cncnc3)cc2)CC1)c1ccccn1,inactive
5,CN(Cc1cccnc1)C(=O)CC(c1ccccc1)c1ccc(Cl)cc1 (stereo not drawn),inactive
6,CCCN(C)c1nccnc1OC1CCN(C(=O)c2ccnn2C)C1 (stereo not drawn),inactive
7,C#CCNC(=O)c1cn2cc(-c3ccccc3)sc2n1,inactive
8,Cc1cc(C)cc(C(=O)NC2CCN(c3cnn(C)c(=O)c3)CC2)c1,inactive
9,CO[C@@H]1COCC[C@H]1NC(=O)c1cn(CCN2CCNCC2)nn1,inactive
10,O=C1NC(C(=O)NCc2ccccn2)Cn2cccc21 (stereo not drawn),inactive
11,Cc1ccc(S(=O)(=O)N2CCCC(CCC(=O)NC3CCCCC3)C2)cc1 (stereo not drawn),inactive
12,CC(=O)N1CC2(CCN(Cc3cccnc3)CC2)Cc2ccccc21,inactive
13,O=C(NCC(F)(F)F)c1nc2cccnc2n(CCc2ccccc2)c1=O,inactive
14,COCCn1nc2n(c1=O)CCN(C(=O)c1ccco1)CC2,inactive
15,CC1=C(C(=O)OC(C)(C)C)C(c2ccccc2F)N2C(CC(=O)N3CCCC3)=CSC2=N1 (stereo not drawn),inactive
16,O=C(NCCc1ccccc1F)c1cn2cc(-c3cccc(C(F)(F)F)c3)sc2n1,inactive
17,C#CCN(Cc1nc(-c2cc(OC)ccc2F)oc1C)C1CCCCC1,inactive
18,CC(C)Cn1c(=O)c(C(=O)N2CCN([S+](=O)([O-])c3cccc(C(F)(F)F)c3)CC2)nc2cccnc21,inactive
19,O=C(NCc1ccncc1)c1ccc(CN2C(=O)NC3(CCS(=O)(=O)CC3)C2=O)cc1,inactive
20,C=CCn1cc2c3c(cccc31)[C@H](CC(C)C)N[C@H](C(=O)NCC1CC1)C2,inactive
21,Cc1noc(C)c1CCCNC(=O)c1ccc(N(C)C2CCOC2)nc1 (stereo not drawn),inactive
